Shown are actives, neighbours in structure and some others; about 8.2% of the full set was active somewhere.
KB-V1 cytotox = KB-V1 MDR subline cytotoxicity; 400,000 tested, 3.4% active; KB-V1 MDR cells viability, CellTiter-Glo, 72 h; Potency, µM (highest dose often 46.1 µM), usual class: cytotoxic; note: nearly all actives have a fitted effect of over 60% in size
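Cells of the MDR subline KB-V1 are plated, dosed with compound at multiple concentrations, and incubated 72 h at 37 degrees C; CellTiter-Glo is then added and luminescence read after 10 min.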
SW480 rerep = induces DNA re-replication in SW480 colon adenocarcinoma cells; 340,000 tested, 1.8% active; SW480 DNA re-replication, Hoechst DNA content imaging, 48 h; AID 624297; Potency, µM (series often up to 46.1 µM), usual class: activators; note: nearly all actives have a fitted effect of over 55% in size
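SW480 cells exposed to compounds for 48 hr at 37 C, 5% CO2, then Hoechst-stained 40 min. Nuclear DNA content imaged by fluorescence scanning (405 nm excitation, 500-530 nm emission); re-replication scored as increased high-intensity nuclei.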
KB-3-1 cytotox = KB-3-1 parental cell cytotoxicity; KB-3-1 viability, CellTiter-Glo ATP luminescence, 72 h; Potency, µM (highest dose often 46.1 µM), hits mostly cytotoxic; 400,000 tested, 1.4% active; AID 1347075; note: nearly all actives have a fitted effect of over 60% in size
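KB-3-1 cells, DMEM (no phenol red) + 10% FBS; compound by pin transfer, 72 h, 37 °C. Readout: CellTiter-Glo luminescence after 10 min. Data normalized, curve-fitted.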
MCF10A rerep = inducers of DNA re-replication in MCF 10A breast cells; MCF 10A DNA re-replication, Hoechst nuclear intensity, 48 h; 350,000 tested, 2.9% active; Potency, µM (doses to about 46.1 µM), hits mostly activators; note: nearly all actives have a fitted effect of over 50% in size
ELG1 repair inh = blocks ELG1-dependent DNA repair in HEK293T cells; 330,000 tested, 2.3% active; Potency, µM (highest dose often 46.1 µM), hits mostly inhibitors; HEK293T ELG1-luciferase reporter, luminescence, 16 h; DNA damage induced by 5-fluorouridine; note: nearly all actives have a fitted effect of over 55% in size
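Step one: seed 2,000 cells per well. Step two: pin-transfer compound or DMSO alongside 5-fluorouridine. Step three: incubate 16 hr, 37 °C, 5% CO2. Step four: add ONE-Glo, wait 30 min, read luminescence.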
Large screens that a line does not name were inactive. Calls come from the whole dose curve; as a rule, active = well fitted curve in the direction sought with a large enough effect; inconclusive = small, poorly fitted or top-dose-only effect, or another doubt; inactive = no such curve, though single readings can be large; an effect the other way counts as inactive or inconclusive.

CC(C)[C@H](NC(=O)[C@H](Cc1ccccc1)n1c(=O)[nH]c2ccccc2c1=O)C(=O)N1CCC[C@H]1C(=O)O	none
CCN1CCN(C(=O)Nc2cc(Cl)ccc2OC)CC1	MCF10A rerep 3.7µM
COc1ccccc1C(=O)NNC1=C(C(=O)C(F)(F)F)CCC1	SW480 rerep 2.59µM, MCF10A rerep 4.11µM
CCOC(=O)c1[nH]c(C)c(C(=O)Nc2cc(Cl)ccc2C)c1C	KB-V1 cytotox 0.461µM, SW480 rerep 0.82µM, KB-3-1 cytotox inconclusive, MCF10A rerep inconclusive, ELG1 repair inh inconclusive
Cc1ccc(S(=O)(=O)/N=C(/Nc2ccc([N+](=O)[O-])cc2[N+](=O)[O-])c2ccccc2)cc1	KB-V1 cytotox 16.4µM, MCF10A rerep inconclusive, ELG1 repair inh 23.1µM
Cc1ccnc(NS(=O)(=O)c2ccc(NC(=O)c3cc(=O)c4ccc(C)c(C)c4o3)cc2)n1	none (no result: SW480 rerep, MCF10A rerep, ELG1 repair inh)
Cc1c(C(=O)NCc2ccccc2C(F)(F)F)sc(=O)n1Cc1ccccc1C#N	KB-V1 cytotox inconclusive (no result: SW480 rerep, MCF10A rerep, ELG1 repair inh)
CCCCN1C(=O)C(=O)NC[C@@H]1Cc1ccc(O)cc1	none (no result: SW480 rerep, MCF10A rerep, ELG1 repair inh)
CCN(CC(=O)Nc1c(F)cccc1F)C(=O)c1ccccn1	KB-V1 cytotox inconclusive
COC(=O)c1cc(NC(=O)CN(c2cccc(OC)c2)S(=O)(=O)c2ccccc2)ccc1Cl	KB-V1 cytotox 1.5µM, KB-3-1 cytotox 16µM, ELG1 repair inh inconclusive
CC(C(=O)NCC1CCCO1)N(C(=O)c1snc(C(N)=O)c1N)c1cccc(F)c1 (centres undefined)	KB-V1 cytotox 11.6µM
Cc1ccc(-n2ncc3c2CCCC3NC(=O)c2csnn2)cc1C (centres undefined)	none
CC(C)CC(=O)Nc1ccc2nn(-c3ccccc3)nc2c1	KB-V1 cytotox 16µM, ELG1 repair inh inconclusive
CN(C(=O)C1CCC1C(=O)O)c1nc(-c2ccc(Cl)s2)cs1 (centres undefined)	none
Cc1ccc(S(=O)(=O)CCC(=O)N2CCN(c3ccccc3O)CC2)cc1	SW480 rerep 9.2µM, MCF10A rerep inconclusive
COCCNC(=O)C1(C)CCCN(Cc2noc(-c3ccccc3OC)n2)C1 (centres undefined)	none (no result: SW480 rerep, MCF10A rerep, ELG1 repair inh)
CCN(C(=O)c1cc2c(=O)oc3ccc(C)cc3c2s1)c1ccccc1F	none (no result: SW480 rerep, MCF10A rerep, ELG1 repair inh)
CCC(C(=O)Nc1cc(C)ccc1C)n1c(=O)c(C(F)(F)F)nc2ccccc21 (centres undefined)	none (no result: SW480 rerep, MCF10A rerep, ELG1 repair inh)
Cc1ccc(C)c(OCCn2cc(/C=C(\C#N)C(=O)NCc3ccco3)c3ccccc32)c1	SW480 rerep inconclusive, MCF10A rerep inconclusive, ELG1 repair inh inconclusive
CC1(C(=O)NS(=O)(=O)c2cccc(Cl)c2)CCN1C(=O)Cc1ccsc1 (centres undefined)	none (no result: SW480 rerep, MCF10A rerep, ELG1 repair inh)
CSc1cccc(NC(=O)/C=C/c2ccc(Cl)cc2)c1	KB-V1 cytotox 15µM, KB-3-1 cytotox inconclusive, ELG1 repair inh inconclusive
CCCc1cc(N2CCN(C(=O)c3ccco3)CC2)n2c(nc3ccccc32)c1C#N	SW480 rerep inconclusive, MCF10A rerep 20.6µM, ELG1 repair inh inconclusive
CC1(C(=O)NS(=O)(=O)c2ccc(F)cc2F)CCN1C(=O)c1ccc(C2CCCCC2)cc1 (centres undefined)	KB-V1 cytotox inconclusive (no result: SW480 rerep, MCF10A rerep, ELG1 repair inh)
O=C(COC(=O)c1n[nH]c2ccccc12)Nc1cccc(S(=O)(=O)N2CCOCC2)c1	none
Cc1ccccc1OCC(O)Cn1c(=N)n(Cc2ccccc2)c2ccccc21 (centres undefined)	KB-V1 cytotox inconclusive, KB-3-1 cytotox inconclusive, ELG1 repair inh inconclusive
Cc1c2ccccc2nc2ccccc12	none (no result: ELG1 repair inh)
CCOC(=O)c1cnc2c(OC)cccc2c1N1CCN(c2ccccc2OC)CC1	KB-V1 cytotox inconclusive, KB-3-1 cytotox inconclusive, MCF10A rerep inconclusive, ELG1 repair inh 10µM
CCn1c(CCNC(=O)c2ccc(Cl)c(Cl)c2)nnc1SCCOc1ccc(OC)cc1	KB-V1 cytotox 5.8µM, KB-3-1 cytotox 20.6µM, ELG1 repair inh inconclusive
Cc1[nH]n(-c2cccc3ccccc23)c(=O)c1/C=N/NC(=O)c1cccc([N+](=O)[O-])c1	KB-V1 cytotox 3.3µM, SW480 rerep inconclusive, KB-3-1 cytotox inconclusive, MCF10A rerep inconclusive, ELG1 repair inh inconclusive
CC(C)(C)c1ccc(NC(=O)c2cc(C3CCCN(S(=O)(=O)c4cccc5cccnc45)C3)on2)cc1 (centres undefined)	KB-V1 cytotox 23.1µM, KB-3-1 cytotox inconclusive (no result: SW480 rerep, MCF10A rerep, ELG1 repair inh)
COCCOC(=O)c1[nH]c2c(c1C)C(=O)CC(c1cccs1)C2 (centres undefined)	KB-V1 cytotox 1.5µM, SW480 rerep 2.6µM, KB-3-1 cytotox 1.8µM, MCF10A rerep inconclusive
